# Source: PubChem BioAssay (Tox21)
# Records with an inconclusive call do not appear. A call without a number means that no potency is given here. The source made the active and inactive calls. Calls follow the shape of the full dose curve.
# Target: Acetylcholinesterase (Homo sapiens) (UniProt P22303)
# Assay: Acetylcholinesterase (AChE) small molecule antagonists: fluorescence cell-based qHTS assay (AID 1347398); also: nearly all actives have a fitted effect of over 50% in size
# Settings: SH-SY5Y cells; Potency: AChE activity; outcome: AChE activity; series mostly up to 115 µM
# Method in brief: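 Fluorimetric cell-based assay: intact SH-SY5Y cells, 30 min compound preincubation at 37 C, acetylthiocholine substrate with thiol probe Thiolite Green, 40 min RT development, fluorescence 490/520 nm.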
# Chain of Acetylcholinesterase (Homo sapiens) (P22303 whole entry, looked up): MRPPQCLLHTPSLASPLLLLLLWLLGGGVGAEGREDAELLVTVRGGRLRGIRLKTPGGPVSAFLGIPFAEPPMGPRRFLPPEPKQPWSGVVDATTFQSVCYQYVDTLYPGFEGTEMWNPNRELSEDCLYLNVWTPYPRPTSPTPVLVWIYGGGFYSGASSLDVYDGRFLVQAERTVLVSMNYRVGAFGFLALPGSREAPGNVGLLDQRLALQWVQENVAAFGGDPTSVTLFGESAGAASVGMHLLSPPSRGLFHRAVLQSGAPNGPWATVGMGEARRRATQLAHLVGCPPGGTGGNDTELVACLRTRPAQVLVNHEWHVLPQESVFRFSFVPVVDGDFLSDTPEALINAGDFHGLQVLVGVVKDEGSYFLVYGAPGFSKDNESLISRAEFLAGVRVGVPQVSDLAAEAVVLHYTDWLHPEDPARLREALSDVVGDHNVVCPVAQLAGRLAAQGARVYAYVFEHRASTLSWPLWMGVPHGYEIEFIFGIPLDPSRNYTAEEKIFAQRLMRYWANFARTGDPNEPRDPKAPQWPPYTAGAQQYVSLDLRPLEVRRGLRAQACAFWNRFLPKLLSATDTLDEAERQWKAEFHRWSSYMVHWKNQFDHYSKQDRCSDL
SMILES,Potency,outcome,"activity change, negative = inhibition"
CNc1ccc([N+](=O)[O-])cc1,inactive,,
CC(C)=CCO,inactive,,
C#CCN[C@@H]1CCc2ccccc21,,inactive,
CN1CCCN(C(c2ccccc2)c2ccc(Cl)cc2)CC1 (stereo not given),inactive,,
Nc1ccc(O)c(N)c1,inactive,,
CN(C)CCN(C)CCN(C)C,inactive,,
CN(C)C(=O)NC1(c2ccccc2)CCN(CCC[C@]2(c3ccc(Cl)c(Cl)c3)CCCN(C(=O)c3ccccc3)C2)CC1,,,-16% [at 23.8 µM] (inactive)
C=C(C#N)C(=O)OCC,inactive,,
CC(=O)c1ccc(C(C)=O)cc1,inactive,,
C#CC(C)N(C)C(=O)Nc1ccc(Cl)cc1 (stereo not given),inactive,,
CN1N=C(C(N)=O)CCC1=O,inactive,,
OCCOCC#CCOCCO,inactive,,
CC(C)n1nc(-c2cc3cc(O)ccc3[nH]2)c2c(N)ncnc21,inactive,,
CCn1cc(C(=O)O)c(=O)c2cc3c(cc21)OCO3,inactive,,
C=CC(C)CCC=C(C)C (stereo not given),inactive,,
CC(=O)CCCCn1c(=O)c2c(ncn2C)n(C)c1=O,inactive,,
O=C1c2ccccc2C(=O)N1CO,inactive,,
O=c1[nH]c2cc(C(F)(F)F)c(N3CCOCC3)cc2n(CP(=O)(O)O)c1=O,inactive,,
O=C1O[C@@H]2[C@@H](O)[C@H](O)O[C@@H]2[C@H]1O,inactive,,
CCCc1nc2c(C)cc(-c3nc4ccccc4n3C)cc2n1Cc1ccc(-c2ccccc2C(=O)O)cc1,inactive,,

SMILES,Potency,outcome,"activity change, negative = inhibition"
OCCN1CCNCC1,inactive,,
C[C@]12CC[C@@H]3c4ccc(O)cc4CC[C@H]3[C@@H]1C[C@@H](O)[C@@H]2O,inactive,,
OCCOCCOCCO,inactive,,
CN(C)c1ccc(O)c2c1C[C@H]1C[C@H]3[C@H](N(C)C)C(=O)C(C(N)=O)=C(O)[C@@]3(O)C(=O)C1=C2O,inactive,,
CCCCC(C=O)CC (stereo not given),inactive,,
CCc1nn(C2CCCCC2)c2cc(C3(C#N)CCC(C(=O)O)CC3)ccc12 (stereo not given),inactive,,
CCCc1c(OCCCCc2nn[nH]n2)ccc(C(C)=O)c1O,inactive,,
C=C(C)C(=O)OCCCCCCOC(=O)C(=C)C,inactive,,
Nc1cc(S(=O)(=O)O)cc2cc(S(=O)(=O)O)cc(O)c12,inactive,,
O=c1cc[nH]c(=S)[nH]1,inactive,,
CCN1CCN(C(=O)N[C@@H](C(=O)N[C@@H]2C(=O)N3[C@@H]2SC(C)(C)[C@H]3C(=O)O)c2ccccc2)C(=O)C1=O,inactive,,
O=C(O)CCC(=O)C(=O)O,inactive,,
CC(C)=NNC(N)=S,inactive,,
CC(C)[C@@H]1CC[C@@H](C)CC1=O,inactive,,
CCCCN(CCC(=O)OCC)C(C)=O,inactive,,
CCn1cc(C(=O)O)c(=O)c2cc(F)c(N3CCN(C)CC3)cc21,,,2.98% [at 23.8 µM] (inactive)
CC(C)c1ccc2cc(C(C)C)ccc2c1,inactive,,
CCCCC(CC)COP(=O)(O)OCC(CC)CCCC (stereo not given),inactive,,
O=[N+]([O-])c1ccc2nc[nH]c2c1,inactive,,
CCCCCCCCCCCCCCC,inactive,,

# Target: Acetylcholinesterase (Homo sapiens) (UniProt P22303)
# Assay: Acetylcholinesterase (AChE) small molecule antagonists: enzyme-based qHTS assay with human liver microsomes (AID 1347399); also: nearly all actives have a fitted effect of over 60% in size
# Settings: Potency: qHTS inhibition; outcome: qHTS inhibition; series mostly up to 115 µM
# Method in brief: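 Recombinant human AChE (50 mU/mL in the enzyme mix) and human liver microsomes (0.25 mg/mL final) were preincubated with compound and NADPH (0.25 mg/mL final) for 30 min at 37 C. Acetylthiocholine/DTNB was then added; thiocholine was read colorimetrically after 10 min at room temperature.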
SMILES,Potency,outcome,"activity change, negative = inhibition"
CNc1ccc([N+](=O)[O-])cc1,inactive,,
CC(C)=CCO,inactive,,
C#CCN[C@@H]1CCc2ccccc21,,inactive,
CN1CCCN(C(c2ccccc2)c2ccc(Cl)cc2)CC1 (stereo not given),inactive,,
Nc1ccc(O)c(N)c1,inactive,,
CN(C)CCN(C)CCN(C)C,inactive,,
CN(C)C(=O)NC1(c2ccccc2)CCN(CCC[C@]2(c3ccc(Cl)c(Cl)c3)CCCN(C(=O)c3ccccc3)C2)CC1,,,4.25% [at 23.6 µM] (inactive)
C=C(C#N)C(=O)OCC,inactive,,
CC(=O)c1ccc(C(C)=O)cc1,inactive,,
C#CC(C)N(C)C(=O)Nc1ccc(Cl)cc1 (stereo not given),inactive,,
CN1N=C(C(N)=O)CCC1=O,inactive,,
OCCOCC#CCOCCO,inactive,,
CC(C)n1nc(-c2cc3cc(O)ccc3[nH]2)c2c(N)ncnc21,inactive,,
CCn1cc(C(=O)O)c(=O)c2cc3c(cc21)OCO3,inactive,,
C=CC(C)CCC=C(C)C (stereo not given),inactive,,
CC(=O)CCCCn1c(=O)c2c(ncn2C)n(C)c1=O,inactive,,
O=C1c2ccccc2C(=O)N1CO,inactive,,
O=c1[nH]c2cc(C(F)(F)F)c(N3CCOCC3)cc2n(CP(=O)(O)O)c1=O,inactive,,
O=C1O[C@@H]2[C@@H](O)[C@H](O)O[C@@H]2[C@H]1O,inactive,,
CCCc1nc2c(C)cc(-c3nc4ccccc4n3C)cc2n1Cc1ccc(-c2ccccc2C(=O)O)cc1,inactive,,

SMILES,Potency,outcome,"activity change, negative = inhibition"
OCCN1CCNCC1,inactive,,
C[C@]12CC[C@@H]3c4ccc(O)cc4CC[C@H]3[C@@H]1C[C@@H](O)[C@@H]2O,inactive,,
OCCOCCOCCO,inactive,,
CN(C)c1ccc(O)c2c1C[C@H]1C[C@H]3[C@H](N(C)C)C(=O)C(C(N)=O)=C(O)[C@@]3(O)C(=O)C1=C2O,inactive,,
CCCCC(C=O)CC (stereo not given),inactive,,
CCc1nn(C2CCCCC2)c2cc(C3(C#N)CCC(C(=O)O)CC3)ccc12 (stereo not given),inactive,,
CCCc1c(OCCCCc2nn[nH]n2)ccc(C(C)=O)c1O,inactive,,
C=C(C)C(=O)OCCCCCCOC(=O)C(=C)C,inactive,,
Nc1cc(S(=O)(=O)O)cc2cc(S(=O)(=O)O)cc(O)c12,inactive,,
O=c1cc[nH]c(=S)[nH]1,inactive,,
CCN1CCN(C(=O)N[C@@H](C(=O)N[C@@H]2C(=O)N3[C@@H]2SC(C)(C)[C@H]3C(=O)O)c2ccccc2)C(=O)C1=O,inactive,,
O=C(O)CCC(=O)C(=O)O,inactive,,
CC(C)=NNC(N)=S,inactive,,
CC(C)[C@@H]1CC[C@@H](C)CC1=O,inactive,,
CCCCN(CCC(=O)OCC)C(C)=O,inactive,,
CCn1cc(C(=O)O)c(=O)c2cc(F)c(N3CCN(C)CC3)cc21,,,-0.336% [at 23.6 µM] (inactive)
CC(C)c1ccc2cc(C(C)C)ccc2c1,inactive,,
CCCCC(CC)COP(=O)(O)OCC(CC)CCCC (stereo not given),inactive,,
O=[N+]([O-])c1ccc2nc[nH]c2c1,inactive,,
CCCCCCCCCCCCCCC,inactive,,
